Data on eight molecules can be found in PubChem BioAssay (NCI).

Compounds without any hit were thinned out: in the full panel of roughly 83,000, 20% have a hit.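 Negative percent growth values reflect cell death: -40 means 40% of the cells present at the start died, and -100 means all died.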 Values without a mark were called inactive. Activity calls are given as the source filed them. The calls were made as follows: active = growth percent below 10; inactive = the rest.

Test systems include SK-MEL-2 melanoma; EKVX NSCLC; SN12C renal; UO-31 renal; TK-10 renal; ACHN renal; CAKI-1 renal; A498 renal; CCRF-CEM leukemia; MOLT-4 leukemia; SR leukemia; RPMI-8226 leukemia; OVCAR-5 ovarian; OVCAR-4 ovarian; SK-OV-3 ovarian; IGROV1 ovarian; OVCAR-3 ovarian; HS 578T breast; NCI/ADR-RES ovarian; OVCAR-8 ovarian.
Assay in all cases: NCI-60 one-dose screen, 48 h (100 = growth as untreated, 0 = no growth, -100 = all killed)
Holding throughout (settings): 10 µM unless noted

Regarding `CN1C(=O)/C(=C2\SC(=Nc3ccccc3)N(Nc3ccccc3)C2=O)c2ccccc21`, the growth in the assay with SK-MEL-2 melanoma was 108%; with EKVX NSCLC it was 101%; with SN12C renal it was 97.8%; with UO-31 renal it was 61.4%; in the assay on TK-10 renal, 148%; in the assay on ACHN renal, 95.3%. In addition, the growth in the assay with CAKI-1 renal was 74.2%; with A498 renal it was 103%; in the assay on CCRF-CEM leukemia, 103%; in the assay on MOLT-4 leukemia, 101%; in the assay on SR leukemia it was 117%; with RPMI-8226 leukemia, 106%. For the same molecule, the growth is 104% with OVCAR-5 ovarian; 111% in the assay on OVCAR-4 ovarian; 98% in the assay with SK-OV-3 ovarian; 79.5% with IGROV1 ovarian; 110% in the assay on OVCAR-3 ovarian; 107% in the assay on HS 578T breast. The growth in the assay with NCI/ADR-RES ovarian was 102%.
For the molecule `O=C(/C=C/c1cccc(Cl)c1Cl)Nc1ncc(Cc2ccccc2Cl)s1`, the growth is 44.7% with SK-MEL-2 melanoma; 55.7% in the assay on EKVX NSCLC; 56.9% in the assay with SN12C renal; 44.6% with UO-31 renal; 84.2% in the assay on TK-10 renal; 46.4% with ACHN renal. Further, the growth was 48% in the assay with CAKI-1 renal; 39.6% in the assay on A498 renal; 21.5% in the assay on CCRF-CEM leukemia; 50.6% in the assay on MOLT-4 leukemia; 19.1% in the assay on SR leukemia; 35.4% in the assay on RPMI-8226 leukemia. The growth in the assay on OVCAR-5 ovarian is 80.1%; with OVCAR-4 ovarian, 70.2%; in the assay on SK-OV-3 ovarian it was 70.4%; in the assay on IGROV1 ovarian it was 39.3%; with OVCAR-3 ovarian, 11.3%; in the assay on HS 578T breast, 38%. Besides, in the assay with NCI/ADR-RES ovarian, the growth was 31%.
Take `Cc1ccc(Cl)cc1NC(=O)c1sc2nc3c(cc2c1N)C(=O)CCC3`: the growth was 64.5% with SK-MEL-2 melanoma; 75.3% in the assay on EKVX NSCLC; 80.6% in the assay on SN12C renal; 83.4% with UO-31 renal; 96.6% with TK-10 renal; 55.9% in the assay on ACHN renal. Besides, the growth with CAKI-1 renal was 41.4%; in the assay with A498 renal it was 51.2%; in the assay with CCRF-CEM leukemia it was 49.2%; with MOLT-4 leukemia, 84.9%; in the assay with SR leukemia, 68.9%; in the assay on RPMI-8226 leukemia it was 95.1%. The growth is 94.2% in the assay with OVCAR-5 ovarian; 90.1% with OVCAR-4 ovarian; 42.4% in the assay on SK-OV-3 ovarian; 75.7% in the assay with IGROV1 ovarian; 22.1% in the assay on OVCAR-3 ovarian; 60.9% in the assay on HS 578T breast. Moreover, the growth in the assay on NCI/ADR-RES ovarian is 43.8%.
As to `C/C(=N\O)c1ccc(NC(=O)CSc2nnc(-c3cc(-c4ccc(S(N)(=O)=O)cc4)nc4ccccc34)n2-c2ccccc2)cc1`, the growth in the assay with SK-MEL-2 melanoma is 84%; in the assay on EKVX NSCLC it was 77.3%; in the assay on SN12C renal, 78.6%; with UO-31 renal, 85.3%; in the assay on TK-10 renal, 80.8%; in the assay with ACHN renal, 95.9%. In addition, the growth with CAKI-1 renal was 55.6%; with A498 renal it was 39.7%; in the assay on CCRF-CEM leukemia it was 40.5%; in the assay on MOLT-4 leukemia, 32.3%; in the assay on SR leukemia it was 24.2%; in the assay with RPMI-8226 leukemia it was 34.4%. In addition, the growth was 96.6% in the assay on OVCAR-5 ovarian; 91.6% in the assay on OVCAR-4 ovarian; 108% with SK-OV-3 ovarian; 63% with IGROV1 ovarian; 78% in the assay on OVCAR-3 ovarian; 61.7% in the assay with HS 578T breast. In addition, the growth in the assay with NCI/ADR-RES ovarian is 98.9%.
Turning to `O=c1ccc(=O)n(-c2nc(-c3ccc([N+](=O)[O-])cc3)cs2)[nH]1`, the growth with SK-MEL-2 melanoma is 108%; in the assay with EKVX NSCLC, 101%; with SN12C renal, 101%; with UO-31 renal, 82.4%; in the assay on TK-10 renal it was 107%; in the assay on ACHN renal it was 102%. Also, the growth in the assay on CAKI-1 renal is 101%; with A498 renal it was 87.9%; in the assay on CCRF-CEM leukemia, 99.4%; in the assay with MOLT-4 leukemia, 86.5%; in the assay on SR leukemia, 94.5%; in the assay with RPMI-8226 leukemia, 95.3%. The growth with OVCAR-8 ovarian was 102%; in the assay on OVCAR-5 ovarian it was 102%; with SK-OV-3 ovarian, 107%; in the assay on IGROV1 ovarian, 99.3%; with OVCAR-3 ovarian, 102%; in the assay on HS 578T breast, 98.8%. In the assay on NCI/ADR-RES ovarian, the growth was 104%.
`Cc1cccc[n+]1C1c2ccccc2-c2ccccc21`: the growth with SK-MEL-2 melanoma is 90.2%; with EKVX NSCLC, 93.8%; in the assay on SN12C renal it was 94.2%; in the assay on UO-31 renal, 90.7%; with TK-10 renal, 89.5%; with ACHN renal, 107%. The growth was 100% in the assay on CAKI-1 renal; 82.9% in the assay with A498 renal; 78.5% with CCRF-CEM leukemia; 98.3% with MOLT-4 leukemia; 102% in the assay with SR leukemia; 70.7% in the assay with RPMI-8226 leukemia. Also, the growth in the assay with OVCAR-5 ovarian is 99%; with OVCAR-4 ovarian, 97.8%; in the assay with SK-OV-3 ovarian, 73.3%; in the assay with IGROV1 ovarian, 92.2%; with OVCAR-3 ovarian, 98.5%; in the assay with HS 578T breast, 101%. For the same molecule, in the assay on NCI/ADR-RES ovarian, the growth is 111%.
With `Cc1ccc(-c2nc(/C=C3/C(=O)Nc4ccc(F)cc43)c3ccccn23)cc1`, the growth in the assay on SK-MEL-2 melanoma is 31.9%; in the assay on EKVX NSCLC, 87.2%; with SN12C renal, 88.2%; in the assay with UO-31 renal, 70.2%; in the assay on TK-10 renal it was 89.2%; in the assay with ACHN renal, -3.57% (active). Moreover, the growth is 60.5% with CAKI-1 renal; 97.7% with A498 renal; 77.4% with CCRF-CEM leukemia; 77.7% in the assay with MOLT-4 leukemia; 58% in the assay on SR leukemia; 69.6% in the assay on OVCAR-8 ovarian. Moreover, the growth is 69.2% with OVCAR-5 ovarian; 63.4% in the assay with OVCAR-4 ovarian; 98% in the assay with SK-OV-3 ovarian; 55% in the assay with IGROV1 ovarian; 110% in the assay on OVCAR-3 ovarian; 99.2% with HS 578T breast. Besides, the growth in the assay on NCI/ADR-RES ovarian is 85.3%.
As to `C[C@H](CCCC(=O)NCC#CCN1CCN(C)CC1)[C@H]1CC[C@H]2[C@@H]3CC[C@@H]4CC(=O)CC[C@]4(C)[C@H]3CC[C@]12C`, the growth was 103% in the assay with SK-MEL-2 melanoma; 93.5% in the assay on EKVX NSCLC; 86% in the assay on SN12C renal; 64.5% in the assay on UO-31 renal; 99% with TK-10 renal; 105% in the assay with ACHN renal. In addition, the growth in the assay with CAKI-1 renal is 108%; in the assay on A498 renal, 75.4%; in the assay on CCRF-CEM leukemia, 81.2%; in the assay with MOLT-4 leukemia it was 84.3%; with SR leukemia it was 48.3%; with OVCAR-8 ovarian, 94.6%. The growth with OVCAR-5 ovarian was 93.3%; in the assay with OVCAR-4 ovarian, 98.4%; in the assay on SK-OV-3 ovarian, 81.6%; with IGROV1 ovarian, 92.2%; in the assay with OVCAR-3 ovarian it was 91.5%; with HS 578T breast it was 81.8%. Also, the growth in the assay with NCI/ADR-RES ovarian is 93.5%.
